Screening data: PubChem, National Center for Advancing Translational Sciences (NCATS)
GALC G270D act: enhancers of human galactocerebrosidase G270D mutant activity in cells | 145M-Twi-hGALC-G270D cells, HMU-beta-Gal fluorescence, 48 h | AID 1159614 | Potency, µM (titrated, usually from 57.5 µM), actives largely listed as activators | hit rate 0.1% among 45,000 | P54803; also: potency is read from the fitted curve at half-maximal effect; 0% is about no effect; nearly all actives have a fitted effect of over 65% in size
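qHTS, 1536-well; 145M-Twi-hGALC-G270D cells (WT line also made) in DMEM/F12 + 10% FBS; compound incubation on live cells; HMU-β-gal 0.1 mM final, pH 5.2, NaTC; carbonate stop; fluorescence increase = enhanced residual activity.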
DRV1 agonist: agonists of human resolvin D1 receptor DRV1 (GPR32); O75388; CHO-K1 GPR32 beta-arrestin PathHunter luminescence, 90 min; zero percent set by DMSO-only wells; hit rate 2.5% among 48,000; activation, % at 76.9 µM;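 active = activation of at least 60% and not above a set upper limit, about 1 call in 100 departs from these limits; inconclusive = activation of 40% to 60%, or above that upper limit; inactive = activation under 40%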; also: 0% is about no effect
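Engineered CHO-K1 line co-expressing GPR32-ProLink and EA-beta-arrestin. Compound treatment lasted 90 min at 37 °C. Luminescence was recorded after 1 h with substrate at ambient temperature, relative to DMSO basal wells.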
HTT promoter inh: HTT promoter inhibition; Potency, µM (top dose mostly 57.5 µM), for the others: at the highest dose activity change, negative = inhibition, most hits filed as inhibitors; hit rate 0.93% among 48,000; HEK293 HTT promoter firefly luciferase reporter, 24 h; also: potency is read from the fitted curve at half-maximal effect; nearly all actives have a fitted effect of over 50% in size
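HEK293 Fluc reporter, 2,500 cells/well, 24 h pre-culture; cpds up to 57.5 uM final, 24 h 37 degrees C; Dual-Glo, 10 min RT; normalized vehicle = 0%, zero RLU = -100%.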
FH mod: Identification of activators of human fumarate hydratase by quantitative high-throughput screening; Fumarate hydratase, mitochondrial (Homo sapiens), P07954; FH coupled MDH/diaphorase resazurin fluorescence, 15 min; Potency, µM (series often up to 79.9 µM), inactives show at the top dose activity change, negative = inhibition, actives largely listed as inhibitors; hit rate 0.22% among 54,000; also: potency is read from the fitted curve at half-maximal effect; % is scaled to controls: 0 for no effect and ±100 for the full control effect; the screen sought activators but most active calls are inhibition curves; nearly all actives have a fitted effect of over 45% in size
NTMT1 inhibitor: NTMT1 methyltransferase inhibition. Q9BV86. NTMT1 MTase-Glo SAH luminescence, purified enzyme. Potency, µM (titrated, usually from 114 µM), inactives show top-dose activity change, negative = inhibition, most hits filed as inhibitors. hit rate 2.5% among 59,000;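 also: potency is read from the fitted curve at half-maximal effect; plate controls were DMSO vehicle for no effect and no enzyme for full effect; nearly all actives have a fitted effect of over 65% in size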
HTT-AS promoter: activators of huntingtin-antisense promoter activity | HEK293 HTT-AS promoter firefly luciferase reporter, 24 h; response scale: percent change from vehicle, -100% = no light | Potency, µM (highest dose often 57.5 µM), inactives show top-dose activity change, positive = activation, most hits filed as activators | hit rate 0.24% among 48,000 | AID 1508624; also: potency is read from the fitted curve at half-maximal effect; nearly all actives have a fitted effect of over 55% in size
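HEK293 Fluc reporter, 2,500 cells/well, 24 h pre-culture; cpds up to 57.5 uM final, 24 h 37 degrees C; Dual-Glo, 10 min RT; normalized vehicle = 0%, zero RLU = -100%.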
Sfp PPTase inh: Sfp PPTase inhibition, chemistry optimization. purified Sfp PPTase enzyme activity, qHTS. shares compounds with NTMT1 inhibitor. Potency, µM (highest dose often 114 µM), without a hit: at the highest dose activity change, negative = inhibition, most hits filed as inhibitors. hit rate 78% among 230
Bsub HM489 growth: B. subtilis HM489 growth inhibition | B. subtilis HM489 (acpS-) growth, BacTiter-Glo, 5 h | Potency, µM (top dose mostly 114 µM), inactives show top-dose activity change, negative = inhibition, usual class: inhibitors | AID 540353 | hit rate 50% among 220 | shares compounds with NTMT1 inhibitor
Sfp PPTase gel: inhibitors of Bacillus subtilis Sfp PPTase, gel-based followup | shares compounds with NTMT1 inhibitor | purified Sfp PPTase, gel-based product detection | Potency, µM (highest dose often 250 µM), for inactives: top-dose activity change, negative = inhibition, usual class: inhibitors | hit rate 54% among 220 | AID 540355
Sfp SAR2: inhibits B. subtilis Sfp PPTase in second SAR round. AID 602370. purified Sfp enzyme, PPTase activity, qHTS. shares compounds with NTMT1 inhibitor. Potency, µM (series often up to 57.1 µM), for the others: at the highest dose activity change, negative = inhibition, hits mostly inhibitors. hit rate 87% among 230
HSD17B4 inh: counter-screen for HPGD inhibitors: human HSD17B4 inhibition. shares compounds with NTMT1 inhibitor. purified HSD17B4, estradiol/NAD+, NADH fluorescence. Potency, µM (titrated, usually from 57.1 µM), for the others: top-dose activity change, negative = inhibition, actives largely listed as inhibitors. hit rate 10% among 230. AID 743187
ALDH1A1 counter: counter-screen for HPGD inhibitors: human ALDH1A1 inhibition | shares compounds with NTMT1 inhibitor | recombinant ALDH1A1, NADH fluorescence, propionaldehyde/NAD+ | Potency, µM (doses to about 57.1 µM), for inactives: at the highest dose activity change, negative = inhibition, most hits filed as inhibitors | hit rate 93% among 230 | AID 743195
Target sequence (P00352 whole entry, looked up): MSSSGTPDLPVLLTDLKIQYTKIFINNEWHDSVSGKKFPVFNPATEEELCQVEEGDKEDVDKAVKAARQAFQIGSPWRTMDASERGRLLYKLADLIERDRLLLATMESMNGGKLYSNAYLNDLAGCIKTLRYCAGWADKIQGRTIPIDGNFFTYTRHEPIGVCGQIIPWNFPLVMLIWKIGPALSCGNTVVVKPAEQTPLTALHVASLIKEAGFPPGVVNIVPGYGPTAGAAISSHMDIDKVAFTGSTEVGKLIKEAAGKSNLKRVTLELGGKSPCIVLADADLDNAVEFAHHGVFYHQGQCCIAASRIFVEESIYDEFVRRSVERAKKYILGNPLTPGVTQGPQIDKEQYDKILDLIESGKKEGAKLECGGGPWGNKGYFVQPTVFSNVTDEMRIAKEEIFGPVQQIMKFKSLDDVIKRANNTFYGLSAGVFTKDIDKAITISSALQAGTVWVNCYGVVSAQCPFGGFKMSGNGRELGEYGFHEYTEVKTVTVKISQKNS
The depositor's hits bear a star; i = inactive; ? = inconclusive; nt = not tested or not shown; [ ] = another dose, or the depositor's remark. Most compounds without a hit are left out; they make up all but 4.7% or so of the library. Unless noted, calls follow the shape of the dose curve; as a rule, active = well fitted curve in the direction sought with a large enough effect; inconclusive = small, poorly fitted or top-dose-only effect, or another doubt; inactive = no such curve, though single readings can be large; an effect the other way counts as inactive or inconclusive.

SMILES	GALC G270D act	DRV1 agonist	HTT promoter inh	FH mod	NTMT1 inhibitor	HTT-AS promoter	Sfp PPTase inh	Bsub HM489 growth	Sfp PPTase gel	Sfp SAR2	HSD17B4 inh	ALDH1A1 counter
O=[S+]([O-])(Nc1ccccc1)c1ccc(NCc2cccc(C(F)(F)F)c2F)cc1	nt	nt	nt	nt	2.1%	nt	nt	nt	nt	nt	nt	nt
Cc1cc(C)nc(NC(=S)N2CCN(c3ccncc3)CC2)c1	nt	nt	nt	nt	?	nt	?	-19.9%	-6.2%	3.24µM*	6.2%	30.4µM*
Cc1cc(N[S+](=O)([O-])c2cc3c(cc2Cl)CCC(=O)N3)ccc1Cl	nt	nt	nt	nt	10.3%	nt	nt	nt	nt	nt	nt	nt
CC1(C)OC2=C(C(=O)c3ccccc3C2=O)[C@H](NCc2ccccc2)[C@@H]1O	nt	nt	nt	nt	-21.3%	nt	nt	nt	nt	nt	nt	nt
CCCc1cc(=O)[nH]c(Nc2ccc(O)cc2C)n1	nt	0.5	nt	nt	nt	nt	nt	nt	nt	nt	nt	nt
O=C1CCC=CC1(O)C(=O)OCc1ccccc1O[C@@H]1O[C@H](CO)[C@@H](O)[C@H](O)[C@H]1O (stereo not given in full)	nt	nt	nt	5.4%[53.3 µM]	?	nt	nt	nt	nt	nt	nt	nt
CCC1CN(C(=O)N2CCC(C(=O)N3CCN(c4cc(C)ccc4C)CC3)CC2)c2ccccc2O1 (stereo not given)	i	-15.7	?	-23.1%	10.4%	-52.9%	nt	nt	nt	nt	nt	nt
S=C(Nc1cc(Cl)ccn1)N1CCN(c2ccc(Cl)cc2Cl)CC1	nt	nt	nt	nt	?	nt	?	5.91µM*	-20.1%	36.3µM*	-4.3%	24.1µM*
COc1ccc(-c2ccc(NC(=O)c3cccs3)cn2)cc1	nt	nt	nt	nt	2.3%	nt	nt	nt	nt	nt	nt	nt
Cc1ccnc(NC(=S)N2CCN(c3cc(F)cc(Cl)c3)CC2)c1	nt	nt	nt	nt	nt	nt	1.18µM*	14.8µM*	10µM*	1.62µM*	-20.5%	7.64µM*
CC1(CO)CC(O)[C@]2(C(=O)O)CCC34CC3(C=CC3[C@]5(C)C(CC[C@]34C)C(C)(CO)[C@@H](O)[C@H](O)[C@@H]5O)C2C1 (stereo not given in full)	nt	nt	nt	-3.7%[53.3 µM]	-15.4%[29.8 µM]	nt	nt	nt	nt	nt	nt	nt
Cc1ccnc(NC(=S)N2CCN(c3cccc(C(F)(F)F)c3)C[C@@H]2C)c1	nt	nt	nt	nt	nt	nt	5.91µM*	46.9µM*	?	11.5µM*	6.1%	24.1µM*
Cc1cccc(C(=O)Nc2cc3c(cc2N2CCCCC2)n(C)c(=O)c(=O)n3C)c1	i	4.1	-0.1%	-6.3%	-0.3%	-3.6%	nt	nt	nt	nt	nt	nt
Clc1nc(CN2CCOCC2)nc2sc3c(c12)CCCC3	nt	nt	nt	nt	-3.1%	nt	nt	nt	nt	nt	nt	nt
Cc1cc(C)nc(NC(=S)N2CCN(Cc3cccc(C(F)(F)F)c3)CC2)c1	nt	nt	nt	nt	nt	nt	6.63µM*	?	?	11.5µM*	-15.1%	12.1µM*
